Compound activity: PubChem, University of Kansas High Throughput Screening Laboratory
Only a selection was taken, and hits are over-represented in it overall.
Pf apPOL inh: Pf-apPOL inhibitors, biochemical, fluorescence; Plasmodium falciparum apicoplast DNA polymerase (apPOL); Recombinant Pf-apPOL, molecular beacon fluorescence, 1.5 h; inhibition, % at 10 µM; hit rate 0.25% among 210,000; AID 1794808, 2022
mHTT-CaM PPI inh: mutant huntingtin-calmodulin interaction inhibitors – biochemical, AlphaScreen, primary screen; P42858; AlphaScreen His-mHTT/GST-CaM binding, luminescence; inhibition, % at 15 µM; hit rate 3.6% among 190,000;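 note: 0% = both proteins with DMSO and 100% = one protein alone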
Starred values were filed as active, the others as inactive; . = not tested or not shown. Cut-off read from the data, not from the text of the source: active = inhibition above about 50%; inactive = the rest.

SMILES	Pf apPOL inh	mHTT-CaM PPI inh
CC(=O)N1CCCC(c2ccnc(Nc3cccc(F)c3)n2)C1 (centres undefined)	-2	32
C[n+]1ccc(/C=C/c2ccccc2F)c2ccccc21	-4	6
O=C1/C(=C/c2ccc(-c3ccc([N+](=O)[O-])cc3)o2)C=C(c2ccccc2)N1c1cccnc1	-2	65*
C(=C1c2ccccc2-c2ccccc21)c1ccccn1	-4	-142
CCO/C=C1\c2cc([N+](=O)[O-])ccc2-c2c1cc([N+](=O)[O-])cc2[N+](=O)[O-]	-5	74*
O=[N+]([O-])c1ccc(NCCNS(=O)(=O)Cc2ccccc2)cc1	-4	6
O=C(NCc1ccco1)c1ccc(NC(=O)N2CC3CCCN3c3ccccc32)cc1 (centres undefined)	1	15
OCCOCCNc1ncnc2c1c(-c1ccccc1)cn2-c1cccc(C(F)(F)F)c1	0	23
O=C(CCc1nnc(-c2cccc(F)c2)[nH]c1=O)N1CCc2ccccc2C1	-1	14
COc1ccc(NC(=O)c2cc([N+](=O)[O-])ccc2Br)cc1OC	-3	-5
Cc1[nH]nc(-c2ccc(O)c(O)c2O)c1-c1ccccc1	0	91*
Cc1cc(Br)ccc1S(=O)(=O)n1cnc2ccccc21	-2	-3
O=C(Nc1cc(-c2cccs2)nn1CCO)C1c2ccccc2Oc2ccccc21	-4	58*
COc1ccc(CCNC(=O)CN2N=C(c3ccc(Cl)cc3)CCC2=O)cc1OC	-18	15
Cc1ccc(NC(=O)C2CC(=O)N(CCc3c[nH]c4ccc(C)cc34)C2)c(C)c1 (centres undefined)	3	25
CC(=O)c1cccc(NC(=O)N2CCCC3(C2)Nc2ccccc2NC3=NC(C)(C)C)c1 (centres undefined)	4	27
Cc1ccccc1NC(=O)CN1C(=O)C2CC=C(Cl)CC2C1=O (centres undefined)	-3	1
Cc1ccc(C)c(NC(=O)Cn2ccc3oc(C)cc3c2=O)c1	2	-10
O=C(Nc1ccccn1)c1cc(Br)ccc1Cl	3	3
O=C1CN(C(=O)C2CC2)C(c2ccccc2)c2cc(Br)ccc2N1 (centres undefined)	-4	10
O=C(c1ccc(OCC2CCCN(C(=O)c3ccc(F)c(Cl)c3)C2)cc1)N1CCCC1 (centres undefined)	3	17
CCSc1ccc(Cc2nnc(NC(=O)c3cccs3)o2)cc1	-221	57*
COc1cc(CN2CCCC2c2c(C)noc2C)cc(OC)c1 (centres undefined)	4	-18
COCCC1CCN(C(=O)Cc2ccc(Cl)cc2)CC1	-6	-7
Nc1ccc(C23CC4CC(C2)CC(c2ccc(N)cc2)(C4)C3)cc1	-8	84*
SMILES	Pf apPOL inh	mHTT-CaM PPI inh
COc1ccc(C2=N/C(=C\c3ccco3)C(=O)O2)cc1	0	-1
COc1cc(OC)c(OC)cc1CN1CCc2nc(Nc3ccc4c(c3)OCO4)ncc2C1	-1	50*
CCOC(=O)CNC(=O)N1CCC2(CC1)Nc1ccccc1-n1cccc12	-6	56*
Cc1ccccc1CS(=O)(=O)CCC(=O)N1CCC2(CC1)OCCO2	-15	0
Cc1nc2cc(-c3noc(-c4ccc5ccccc5n4)n3)ccc2o1	4	-8
CC1C(=O)N(Cc2cn(CCC3OCCO3)nn2)CCS(=O)(=O)N1Cc1ccc(-c2ccccc2)cc1 (centres undefined)	7	74*
NNc1ncc([N+](=O)[O-])c2nc[nH]c12	.	100*
O=C(CCc1ccc2[nH]ccc2c1)NCc1ccc(F)c(Cl)c1	-8	15
